Records with an inconclusive call do not appear. Active and inactive are the calls of the source. Unless noted, calls follow the shape of the dose curve; as a rule, active = well fitted curve in the direction sought with a large enough effect in the repeat runs; inconclusive = weak or mixed curves; inactive = no such curve, though single readings can be large; an effect the other way counts as inactive or inconclusive.
Assays:
[1] = qHTS assay for small molecules that induce genotoxicity in human embryonic kidney cells expressing luciferase-tagged ATAD5 (AID 651632); also: nearly all actives have a fitted effect of over 15% in size
Summary of the method: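 DMSO vehicle served as the control. HEK293T reporter cells, 16 hr at 37C, then 30 min Amplite at room temperature; ATAD5 induction is measured as luciferase activity.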

[2] = qHTS assay for small molecule disruptors of the mitochondrial membrane potential - cell viability (AID 720634; calls by dose curve;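 also: human HepG2 liver cancer cells; series mostly up to about 83 µM; nearly all actives have a fitted effect of over 20% in size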)
Summary of the method: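 Viability of HepG2 cells is scored from ATP content by luminescence; cells are exposed to compound for 1 hr at 37 C and 5% CO2, then dosed with m-MPI dye before the CellTiter-Glo reagent.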

[3] = qHTS assay to test for compound auto fluorescence at 535 nm (green) in HepG2 cells (AID 720675)
[4] = qHTS assay to test for compound auto fluorescence at 590 nm (red) in HEK293 cells (AID 720679)
Summary of the method: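 Using HEK293 cells at 2,000 per well, the screen added 23 nL of each compound after cell attachment and incubated overnight (37C, 5% CO2). The plate reader then captured red-label fluorescence, Ex/Em 540/590nm.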

[5] = qHTS assay for small molecule agonists of the p53 signaling pathway - cell viability (AID 651633; calls by dose curve;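 also: p53RE-bla HCT reporter cells with a stable beta-lactamase p53 reporter; series mostly up to about 83 µM; nearly all actives have a fitted effect of over 30% in size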)
Summary of the method: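 p53RE-bla cells, seeded at 4,000 per well and rested 5 h at 37 C/5% CO2, received compounds in DMSO for 16 h at 37 C. CellTiter-Glo was then added, and luminescence was read after 30 min at room temperature to gauge cytotoxicity.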

[6] = qHTS assay for small molecules that induce genotoxicity in human embryonic kidney cells expressing luciferase-tagged ATAD5 - cell viability (AID 651634; calls by dose curve; also: nearly all actives have a fitted effect of over 25% in size)
Summary of the method: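 Here HEK293T cells with the ATAD5 luciferase reporter are incubated with test compounds for 15.5 hr, and cytotoxicity is then gauged by measuring protease activity in live cells using fluorescence.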

[7] = qHTS assay to test for compound auto fluorescence at 590 nm (red) in HepG2 cells (AID 720674)
Summary of the method: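 Intrinsic compound fluorescence in the red window (Ex/Em 540/590 nm) is measured in attached HepG2 cells exposed for 1 hr, DMSO vehicle as baseline, benchmarked to Rose Bengal sodium.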

[8] = qHTS assay to test for compound auto fluorescence at 460 nm (blue) in HEK293 cells (AID 720678)
Summary of the method: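 Measured: blue fluorescence (Ex 405/Em 460 nm) of compound-treated HEK293 cells, incubated overnight at 37C with 5% CO2 and scaled to triamterene equivalents.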

[9] = qHTS assay for small molecule disruptors of the mitochondrial membrane potential (AID 720635)
Summary of the method: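 HepG2 cells (2,000/well) attached overnight at 37C, then took compound for 1 hr at 37C, 5% CO2. Mito-MPS dye was added for 30 min; fluorescence was read at 490/535 nm (monomers) and 540/590 nm (aggregates).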

Measured: Potency

COc1ccc(CCO)cc1
inactive: [1] | [2] | [3] | [4]

C/C=C(\C)C(C)=O
not listed: [1] | [2] | [9]
inactive: all other assays above

CCCCCC(C)O (stereo not drawn)
not listed: [1] | [2] | [5]
inactive: all other assays above

CC1(C)Cc2cccc(N)c2O1
inactive: [5] | [9] | [7] | [3] | [8]

CC(C)C1OCCN1CCOC(=O)NCCCCCCNC(=O)OCCN1CCOC1C(C)C (stereo not drawn)
not listed: [1] | [8] | [9]
inactive: all other assays above

C=Cc1ccc(C(C)(C)C)cc1
inactive: [5] | [6] | [2] | [3] | [4]

COc1nc(N)nc2nc[nH]c12
inactive: [6] | [7] | [3] | [8]

CC1CCc2c(N3CCC(O)CC3)c(F)cc3c(=O)c(C(=O)O)cn1c23 (stereo not drawn)
not listed: [1] | [6] | [9]
inactive: all other assays above

CC(O)CC(C)O (stereo not drawn)
not listed: [1] | [9]
inactive: all other assays above

C=C(C)[C@@H]1CC=C(C)C(=O)C1
not listed: [5] | [8] | [9]
inactive: all other assays above

COP(=O)(O)OP(=O)(O)OC
not listed: [1] | [7]
inactive: all other assays above

CC(O)COC(C)(C)C (stereo not drawn)
inactive: [6] | [2] | [7] | [3] | [4]

CCC(=O)CC
inactive: [5] | [2] | [3] | [8]

CC(C)OC(=O)CCC(=O)OC(C)C
not listed: [1] | [8] | [9]
inactive: all other assays above

CC(C)NCC(O)c1ccc2ccccc2c1 (stereo not drawn)
not listed: [1] | [7] | [8]
inactive: all other assays above

Cc1cc(-c2ccccc2)nnc1NCCN1CCOCC1
not listed: [1]
inactive: all other assays above

O=NN(CCCl)C(=O)NC1CCCCC1
inactive: [5] | [6] | [9] | [3] | [8]

N[C@@H](Cc1ccc(O)cc1)C(=O)O
not listed: [1] | [4] | [5]
inactive: all other assays above

Cc1c(C(=O)c2c[nH]n(C)c2=O)ccc(S(C)(=O)=O)c1C1=NOCC1
inactive: [1] | [7] | [3] | [8] | [4]

CN(C)CCCCl
not listed: [2] | [5]
inactive: all other assays above

O=Cc1cc2ccccc2o1
not listed: [2] | [5] | [8]
inactive: all other assays above

C=CCOC(=O)CCCCCC
not listed: [2] | [5] | [9]
inactive: all other assays above

COC(=O)CCCCC(=O)O
not listed: [1] | [9]
inactive: all other assays above

OCCN1CCOCC1
inactive: [2] | [7] | [3] | [8] | [4]
